Results reported in PubChem BioAssay.
For some of these results: Results with a measured potency or affinity are listed apart. Activity calls are given as the source filed them.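 Rule for the calls, unless noted: active = calcium signal cut by more than 3 SD below the full-agonist control yet still positive, in both repeats and the earlier primary screen; inactive = the rest.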

Tests used:
[1] = test system: TRPC4 beta (transient receptor potential cation channel C4), mouse; test: activators of mouse TRPC4 channel, confirmation, cell-based, Fluo4 calcium, HEK293 TRPC4beta/mu-opioid, duplicates, 10 µM (AID 2426;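 active = fluorescence ratio normalized to control raised more than 50% in primary screen plus both repeat runs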); details: Fluo4 calcium fluorescence, at 10 µM; stronger effect = higher value
[2] = test system: transient receptor potential cation channel C4 beta (TRPC4), mouse; test: activators of mouse TRPC4 channel, confirmation, cell-based, second round, Fluo4, HEK293 TRPC4beta/mu-opioid, 1 µM (AID 2461;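 active = primary screen active and over 50% activation in each of two duplicate runs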); details: Fluo4 calcium fluorescence, at 1 µM; stronger effect = higher value
[3] = test system: TRPC4 (transient receptor potential cation channel C4 beta), mouse; test: positive allosteric modulators of mouse TRPC4, confirmation, cell-based, second round, Fluo-4, HEK293 TRPC4beta/mu-opioid, 1 µM (AID 2554;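 active = primary screen hit whose fluorescence ratio, in both repeats, exceeds the weak agonist control mean by 3 SD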); details: DAMGO EC20, Fluo-4 calcium flux, at 1 µM; stronger effect = higher value
[4] = test system: TRPC4 beta (transient receptor potential cation channel C4), mouse; test: positive allosteric modulators of mouse TRPC4, confirmation, cell-based, Fluo-4, HEK293 TRPC4beta/mu-opioid (AID 2555;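 active = primary screen hit whose calcium fluorescence ratio, in both repeats, exceeds the weak agonist control mean by 3 SD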); details: DAMGO EC20, Fluo-4 calcium flux, at 10 µM; stronger effect = higher value
[5] = biological target: Short transient receptor potential channel 4 (Mus musculus) (UniProt Q9QUQ5); test: inhibitors of mouse TRPC4 channel, confirmation, cell-based, Fluo4, HEK293 TRPC4beta/mu-opioid (AID 2636); details: DAMGO, Fluo4 calcium flux, at 10 µM; stronger effect = higher value
Chain of Short transient receptor potential channel 4 (Mus musculus) (Q9QUQ5 whole entry, looked up): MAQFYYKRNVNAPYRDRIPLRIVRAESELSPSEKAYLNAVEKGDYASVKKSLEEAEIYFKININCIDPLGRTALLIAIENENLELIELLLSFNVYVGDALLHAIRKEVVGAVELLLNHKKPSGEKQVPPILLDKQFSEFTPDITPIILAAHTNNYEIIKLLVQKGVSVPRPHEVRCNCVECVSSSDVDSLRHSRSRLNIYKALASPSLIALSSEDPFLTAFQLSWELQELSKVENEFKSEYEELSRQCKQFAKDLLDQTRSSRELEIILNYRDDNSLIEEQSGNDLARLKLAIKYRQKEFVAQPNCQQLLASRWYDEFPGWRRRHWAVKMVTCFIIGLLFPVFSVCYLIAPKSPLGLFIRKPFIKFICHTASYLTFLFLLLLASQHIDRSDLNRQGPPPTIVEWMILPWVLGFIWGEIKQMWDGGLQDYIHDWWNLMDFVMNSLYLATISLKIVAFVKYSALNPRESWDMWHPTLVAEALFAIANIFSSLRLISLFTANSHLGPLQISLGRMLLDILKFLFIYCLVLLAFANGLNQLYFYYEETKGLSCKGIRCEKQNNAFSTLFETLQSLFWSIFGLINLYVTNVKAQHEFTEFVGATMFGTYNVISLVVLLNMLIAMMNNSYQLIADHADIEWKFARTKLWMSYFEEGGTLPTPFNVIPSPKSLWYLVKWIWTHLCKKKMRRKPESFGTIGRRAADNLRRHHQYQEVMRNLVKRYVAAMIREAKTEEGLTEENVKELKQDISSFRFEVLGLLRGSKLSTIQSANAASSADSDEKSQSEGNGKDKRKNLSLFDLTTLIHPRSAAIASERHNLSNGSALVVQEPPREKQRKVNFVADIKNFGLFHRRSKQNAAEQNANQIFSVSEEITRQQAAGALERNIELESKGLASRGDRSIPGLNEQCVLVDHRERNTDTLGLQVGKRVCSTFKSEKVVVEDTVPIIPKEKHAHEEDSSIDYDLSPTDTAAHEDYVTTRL

[6] = biological target: Short transient receptor potential channel 4 (Mus musculus) (UniProt Q9QUQ5); test: inhibitors of mouse TRPC4 channel, confirmation, cell-based, second round, Fluo4, HEK293 TRPC4beta/mu-opioid, 1 µM (AID 2637;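 active = calcium signal ratio cut to more than 3 SD under the fully stimulated control mean yet still positive, in both repeats and the primary screen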); details: Fluo4 calcium flux, DAMGO, at 1 µM; stronger effect = higher value
[7] = biological target: Short transient receptor potential channel 4 (Mus musculus) (UniProt Q9QUQ5); test: mouse TRPC4 channel activators, dose response, cell-based, HEK293 TRPC4/mu-opioid, Fluo-4 calcium (AID 434937;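 active = primary screen activator hit with a dose response curve and TRPC4 channel activation at any tested dose; inactive = no activation, no dose response, or not a primary hit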)
[8] = biological target: Short transient receptor potential channel 4 (Mus musculus) (UniProt Q9QUQ5); test: TRPC4 positive allosteric modulators, dose response, cell-based, HEK293 TRPC4/mu-opioid, Fluo-4 calcium, EC20 DAMGO (AID 434941;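 active = earlier screen potentiator hit that boosts the TRPC4 ion channel at some dose, with a dose response; inactive = no potentiation, no dose response, or not a prior hit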;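 note: calcium entry triggered by an EC20 dose of DAMGO at the co-expressed mu-opioid receptor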)
[9] = biological target: Short transient receptor potential channel 4 (Mus musculus) (UniProt Q9QUQ5); test: mouse TRPC4 channel inhibitors, dose response, cell-based, HEK293 TRPC4/mu-opioid, Fluo-4 calcium (AID 434942;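 active = primary screen inhibitor hit that blocks the TRPC4 channel at some tested dose, yielding a dose curve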)
[10] = biological target: Short transient receptor potential channel 6 (Mus musculus) (UniProt Q61143); test: inhibition of mouse TRPC6 channel, confirmation, selectivity assay for TRPC4 inhibitor project, cell-based, HEK293, membrane potential dye, duplicate (AID 434948;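 active = active in primary screen and both duplicates, each dropping signal beyond three positive-control SD with fluorescence still positive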); details: HEK293 TRPC6, membrane potential dye fluorescence, at 10 µM, stimulated with maximal-effect acetylcholine; stronger effect = higher value
Chain of Short transient receptor potential channel 6 (Mus musculus) (Q61143 whole entry, looked up): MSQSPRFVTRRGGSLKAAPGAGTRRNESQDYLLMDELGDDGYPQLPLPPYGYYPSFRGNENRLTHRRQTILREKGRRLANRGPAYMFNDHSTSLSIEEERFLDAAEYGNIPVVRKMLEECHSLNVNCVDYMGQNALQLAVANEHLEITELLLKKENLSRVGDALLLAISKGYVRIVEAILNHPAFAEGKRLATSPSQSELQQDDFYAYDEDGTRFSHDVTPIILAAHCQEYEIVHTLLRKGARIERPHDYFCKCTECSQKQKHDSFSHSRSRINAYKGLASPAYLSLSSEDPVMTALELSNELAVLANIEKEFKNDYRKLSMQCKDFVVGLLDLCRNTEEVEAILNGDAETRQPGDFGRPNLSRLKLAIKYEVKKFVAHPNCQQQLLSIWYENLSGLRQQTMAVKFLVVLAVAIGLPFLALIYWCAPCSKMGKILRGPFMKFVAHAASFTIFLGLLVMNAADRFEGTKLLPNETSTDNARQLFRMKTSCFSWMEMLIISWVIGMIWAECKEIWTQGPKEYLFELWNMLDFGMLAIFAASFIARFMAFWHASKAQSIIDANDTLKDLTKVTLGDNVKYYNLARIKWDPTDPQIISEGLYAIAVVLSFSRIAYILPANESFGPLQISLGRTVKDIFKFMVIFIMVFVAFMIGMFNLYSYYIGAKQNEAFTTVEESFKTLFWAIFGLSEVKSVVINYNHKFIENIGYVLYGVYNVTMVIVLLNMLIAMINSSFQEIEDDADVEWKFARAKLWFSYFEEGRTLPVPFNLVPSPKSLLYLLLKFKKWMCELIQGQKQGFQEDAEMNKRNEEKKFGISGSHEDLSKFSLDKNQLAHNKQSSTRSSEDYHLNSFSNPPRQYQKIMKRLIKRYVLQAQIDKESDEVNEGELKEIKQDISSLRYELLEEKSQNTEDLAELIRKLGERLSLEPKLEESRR

[11] = biological target: Short transient receptor potential channel 6 (Mus musculus) (UniProt Q61143); test: activation of mouse TRPC6 channel, confirmation, selectivity assay for TRPC4 activator project, cell-based, HEK293, membrane potential dye, duplicate (AID 434950;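 active = membrane potential signal rise above negative control mean plus 3 SD in both duplicates, also active in the earlier TRPC4 screen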); details: HEK293 TRPC6, membrane potential fluorescence, at 10 µM; stronger effect = higher value
[12] = biological target: Short transient receptor potential channel 6 (Mus musculus) (UniProt Q61143); test: TRPC6 potentiation by TRPC4 potentiator hits, confirmation, selectivity assay for TRPC4 potentiator project, HEK293 cells, membrane potential dye, duplicate (AID 434952;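 active = compound raising the membrane signal above positive-control mean plus 3 SD in both repeats, and a primary screen hit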); details: HEK293 TRPC6, membrane potential dye fluorescence, at 10 µM, maximal acetylcholine added after compound; stronger effect = higher value
[13] = biological target: Short transient receptor potential channel 4 (Mus musculus) (UniProt Q9QUQ5); test: calcium flux activators in TRPC4/5HT1a cells, counter-screen for TRPC4 activator project, cell-based, second counter screen, HEK293 TRPC4/5HT1a, Fluo-4 (AID 434977;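 active = calcium signal rise above buffer-control mean plus 5 SD in both duplicates, and also a hit in the primary screen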); details: Fluo-4 calcium flux, at 10 µM; stronger effect = higher value
[14] = calcium flux inhibitors in TRPC4/5HT1a cells, confirmation, counter-screen for TRPC4 inhibitor project, cell-based, second counter screen, HEK293 TRPC4/5HT1a, Fluo-4 (AID 434978;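 active = primary screen active whose calcium signal fell more than 3 SD beyond the full-serotonin control mean in both duplicate plates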;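 note: serotonin given first at submaximal then at maximal dose after compound preincubation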); details: Fluo-4 calcium flux, at 10 µM, serotonin added to trigger calcium flux; stronger effect = higher value
[15] = test system: TRPC4 (mouse), co-expressed with 5HT1a in HEK293; test: calcium flux potentiators in TRPC4/5HT1a cells, confirmation, counter-screen for TRPC4 potentiator project, cell-based, second counter screen, HEK293 TRPC4/5HT1a, Fluo-4 (AID 434979;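 active = signal rise over 3 SD above mean of control wells given weak agonist, in both repeats and first screen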); details: Fluo-4 calcium flux, at 10 µM, serotonin added at its EC20 dose; stronger effect = higher value
[16] = calcium flux activation in mu-opioid HEK293 cells, confirmation, counter-screen for TRPC4 activator project, cell-based, HEK293 mu-opioid receptor line (AID 449723;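 active = hit in primary screen, with calcium signal over 5 SD above buffer well mean in both duplicates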;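 note: counter screen cells carry the mu-opioid receptor alone and lack TRPC4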); details: Fluo-4 calcium fluorescence, at 10 µM; stronger effect = higher value
[17] = calcium flux enhancement in mu-opioid HEK293 cells, confirmation, counter-screen for TRPC4 allosteric potentiator project, cell-based, HEK293 mu-opioid receptor line (AID 449724;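 active = calcium signal rise more than 3 SD above the low-dose agonist control mean, in both duplicate plates and the primary screen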); details: Fluo-4 calcium flux, at 10 µM, compound added before EC20 DAMGO stimulus; stronger effect = higher value
[18] = thallium flux activation in parental CHO cells, counter-screen for KCNQ1 potentiator project (AID 493006;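 active = duplicate-averaged activation above buffer control mean plus 5 SD of those controls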;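 for activation: fluorescence ratio of max minus min over baseline after K+ and Tl+ depolarization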); details: parental CHO-K1 cells, FluxOR thallium flux, at 10 µM; stronger effect = higher value
[19] = biological target: Potassium voltage-gated channel subfamily KQT member 1 (Homo sapiens) (UniProt P51787); test: KCNQ1 potassium channel potentiators, confirmation, FluxOR thallium flux, CHO cells, duplicates (AID 493007;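 active = potentiation averaged over duplicate wells exceeding buffer-only control mean by more than 3 SD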;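 for outcome: cells depolarized by a potassium plus thallium sulfate stimulus after compound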;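 for potentiation: 0% = buffer-only wells and 100% = R-L3 activator control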); details: KCNQ1 cell line, FluxOR thallium flux fluorescence, at 10 µM; stronger effect = higher value, % of reference activator effect, buffer zero
Chain of Potassium voltage-gated channel subfamily KQT member 1 (Homo sapiens) (P51787 whole entry, looked up): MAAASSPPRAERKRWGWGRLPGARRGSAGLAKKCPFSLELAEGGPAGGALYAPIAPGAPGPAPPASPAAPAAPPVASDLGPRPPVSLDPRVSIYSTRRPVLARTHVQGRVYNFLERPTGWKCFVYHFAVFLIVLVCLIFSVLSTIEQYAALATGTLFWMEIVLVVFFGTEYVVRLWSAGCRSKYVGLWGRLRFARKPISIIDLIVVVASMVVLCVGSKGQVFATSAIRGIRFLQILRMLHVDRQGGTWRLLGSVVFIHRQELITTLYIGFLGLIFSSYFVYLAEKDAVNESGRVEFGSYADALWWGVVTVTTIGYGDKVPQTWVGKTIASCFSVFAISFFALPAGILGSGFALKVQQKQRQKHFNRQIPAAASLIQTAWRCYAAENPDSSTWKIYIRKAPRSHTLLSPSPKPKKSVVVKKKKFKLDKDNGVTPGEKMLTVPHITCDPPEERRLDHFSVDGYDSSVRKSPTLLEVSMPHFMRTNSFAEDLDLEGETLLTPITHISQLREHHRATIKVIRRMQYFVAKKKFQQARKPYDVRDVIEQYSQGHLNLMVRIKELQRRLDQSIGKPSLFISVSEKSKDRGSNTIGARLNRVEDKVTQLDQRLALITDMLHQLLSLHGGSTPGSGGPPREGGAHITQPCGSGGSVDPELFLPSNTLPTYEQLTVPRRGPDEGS

[20] = biological target: Potassium voltage-gated channel subfamily KQT member 2 (Rattus norvegicus) (UniProt O88943); test: rat KCNQ2 channel potentiation, selectivity assay for KCNQ1 potentiator project, KCNQ2-CHO-K1 cells (AID 493009;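 active = mean duplicate potentiation above the buffer control mean plus 5 SD of buffer wells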;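 note: assay conditions were tuned for KCNQ1 rather than KCNQ2 modulators; signal is max minus min fluorescence divided by baseline after thallium stimulus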); details: FluxOR thallium flux fluorescence, at 10 µM; stronger effect = higher value, scaled: buffer 0, activator control 100
Chain of Potassium voltage-gated channel subfamily KQT member 2 (Rattus norvegicus) (O88943 whole entry, looked up): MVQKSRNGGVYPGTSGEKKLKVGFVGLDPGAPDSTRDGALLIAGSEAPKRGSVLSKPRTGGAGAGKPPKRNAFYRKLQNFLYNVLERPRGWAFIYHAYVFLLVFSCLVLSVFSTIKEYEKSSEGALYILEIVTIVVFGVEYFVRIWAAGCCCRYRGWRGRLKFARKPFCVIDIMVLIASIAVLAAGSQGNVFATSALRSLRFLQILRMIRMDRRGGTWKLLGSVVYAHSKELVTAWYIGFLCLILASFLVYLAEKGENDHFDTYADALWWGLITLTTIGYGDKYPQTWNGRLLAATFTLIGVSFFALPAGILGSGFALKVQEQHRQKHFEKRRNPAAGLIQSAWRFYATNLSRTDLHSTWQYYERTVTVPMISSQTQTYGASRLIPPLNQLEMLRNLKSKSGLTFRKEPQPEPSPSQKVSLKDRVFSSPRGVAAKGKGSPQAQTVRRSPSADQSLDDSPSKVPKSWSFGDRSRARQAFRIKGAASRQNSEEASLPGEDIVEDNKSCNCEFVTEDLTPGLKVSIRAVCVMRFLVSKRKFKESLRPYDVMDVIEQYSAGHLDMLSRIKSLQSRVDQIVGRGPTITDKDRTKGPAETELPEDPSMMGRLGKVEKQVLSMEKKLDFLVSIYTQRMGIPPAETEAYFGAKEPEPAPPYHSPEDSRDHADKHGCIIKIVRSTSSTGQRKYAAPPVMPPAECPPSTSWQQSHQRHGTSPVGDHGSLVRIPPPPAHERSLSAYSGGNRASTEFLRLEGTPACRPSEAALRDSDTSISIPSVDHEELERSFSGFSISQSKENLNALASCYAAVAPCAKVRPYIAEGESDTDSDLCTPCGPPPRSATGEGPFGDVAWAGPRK

CCSc1ccccc1C(=O)NCCc1ccccc1
inactive: outcome [1] | outcome [2] | outcome [3] | outcome [4] | outcome [5] | outcome [6] | outcome [7] | outcome [8] | outcome [9] | outcome [10] | outcome [11] | outcome [12] | outcome [13] | outcome [14] | outcome [15] | outcome [16] | outcome [17]

COc1ccc(CN2CCN(c3nc4ccccc4s3)CC2)cc1
inactive: outcome [1] | outcome [2] | outcome [3] | outcome [4] | outcome [5] | outcome [6] | outcome [7] | outcome [8] | outcome [9] | outcome [10] | outcome [11] | outcome [12] | outcome [13] | outcome [14] | outcome [16] | outcome [17]
active: potentiation [15] 12.4%

Cc1ccc2oc(C(=O)N3CCC(O)(c4ccccc4)CC3)c(C)c2c1
inactive: outcome [1] | outcome [2] | outcome [3] | outcome [5] | outcome [6] | outcome [7] | outcome [8] | outcome [9] | outcome [10] | outcome [11] | outcome [12] | outcome [13] | outcome [14] | outcome [16] | outcome [17]
active: potentiation [4] 11% | potentiation [15] 27.2%

O=C(c1ccccc1)C1CCc2occc2C1=O (stereo not given)
inactive: outcome [1] | outcome [2] | outcome [3] | outcome [4] | outcome [5] | outcome [6] | outcome [7] | outcome [8] | outcome [9] | outcome [10] | outcome [11] | outcome [12] | outcome [13] | outcome [14] | outcome [15] | outcome [16] | outcome [17]

CCCC(=O)N/C(N)=N/c1nc(C)c2ccccc2n1
active: potentiation [3] 9% | potentiation [15] 10%
inactive: outcome [1] | outcome [2] | outcome [4] | outcome [5] | outcome [6] | outcome [7] | outcome [8] | outcome [9] | outcome [10] | outcome [11] | outcome [12] | outcome [13] | outcome [14] | outcome [16] | outcome [17]

Cn1c(=O)c2c(nc(SCCN3CCCCC3)n2Cc2ccccc2)n(C)c1=O
inactive: outcome [1] | outcome [2] | outcome [3] | outcome [5] | outcome [6] | outcome [7] | outcome [8] | outcome [9] | outcome [10] | outcome [11] | outcome [12] | outcome [13] | outcome [14] | outcome [16] | outcome [17]
active: potentiation [4] 36% | potentiation [15] 50.5%

CCOC(=O)C1NN=C(C(=O)c2ccccc2)C1c1ccc(Cl)cc1 (stereo not given)
inactive: outcome [1] | outcome [2] | outcome [3] | outcome [4] | outcome [5] | outcome [6] | outcome [7] | outcome [8] | outcome [9] | outcome [10] | outcome [11] | outcome [12] | outcome [13] | outcome [14] | outcome [15] | outcome [16] | outcome [17]

O=C(O)CCCN1C(=O)/C(=C\c2ccc(-c3nc4ccccc4s3)o2)SC1=S
active: potentiation [4] 10% | potentiation [15] 22.6%
inactive: outcome [1] | outcome [2] | outcome [3] | outcome [5] | outcome [6] | outcome [7] | outcome [8] | outcome [9] | outcome [10] | outcome [11] | outcome [12] | outcome [13] | outcome [14] | outcome [16] | outcome [17] | outcome [18] | outcome [19] | outcome [20]

O=C(Nc1ccnn1C1CCN(Cc2cc3ccccc3[nH]2)CC1)C1CCOC1 (stereo not given)
active: activation [18] 163% | potentiation [19] 53.5% | potentiation [20] 180%
inactive: outcome [1] | outcome [2] | outcome [3] | outcome [4] | outcome [5] | outcome [6] | outcome [7] | outcome [8] | outcome [9] | outcome [10] | outcome [11] | outcome [12] | outcome [13] | outcome [14] | outcome [15] | outcome [16] | outcome [17]

CN(C)S(=O)(=O)N1CCC(CCCC2CCN(S(=O)(=O)N(C)C)CC2)CC1
active: potentiation [4] 11% | potentiation [15] 8.71% | activation [18] 228% | potentiation [19] 99.5% | potentiation [20] 288%
inactive: outcome [1] | outcome [2] | outcome [3] | outcome [5] | outcome [6] | outcome [7] | outcome [8] | outcome [9] | outcome [10] | outcome [11] | outcome [12] | outcome [13] | outcome [14] | outcome [16] | outcome [17]

c1ccc(C(c2nnnn2C2CCCC2)N2CCN(c3ccccc3)CC2)cc1 (stereo not given)
inactive: outcome [1] | outcome [2] | outcome [3] | outcome [4] | outcome [5] | outcome [6] | outcome [7] | outcome [8] | outcome [9] | outcome [10] | outcome [11] | outcome [12] | outcome [13] | outcome [14] | outcome [15] | outcome [16] | outcome [17]

O=C1C=CC(=O)N1CCNc1ncc(C(F)(F)F)cc1Cl
inactive: outcome [1] | outcome [2] | outcome [3] | outcome [4] | outcome [5] | outcome [6] | outcome [7] | outcome [8] | outcome [9] | outcome [10] | outcome [11] | outcome [12] | outcome [13] | outcome [14] | outcome [15] | outcome [16] | outcome [17] | outcome [18] | outcome [20]
active: potentiation [19] 77.5%

NNc1ccc(Cc2ccc(Cl)cc2Cl)nn1
inactive: outcome [1] | outcome [2] | outcome [3] | outcome [4] | outcome [5] | outcome [6] | outcome [7] | outcome [8] | outcome [9] | outcome [10] | outcome [11] | outcome [12] | outcome [13] | outcome [14] | outcome [16] | outcome [17]
active: potentiation [15] 15.2%

CCNC(=S)N/N=C/c1cc(C)n(-c2ccc(Cl)cc2)c1C
inactive: outcome [1] | outcome [2] | outcome [3] | outcome [5] | outcome [6] | outcome [7] | outcome [8] | outcome [9] | outcome [10] | outcome [11] | outcome [12] | outcome [13] | outcome [14] | outcome [16] | outcome [17]
active: potentiation [4] 19% | potentiation [15] 17.3%
